Z-score data for 77 compounds are collected here from PubChem BioAssay AID488969 (Vanderbilt High Throughput Screening Facility, 2010).

Molecules are shown by their SMILES. Over roughly 110,000 compounds, “z-score” has its median near -0.1; the highest 2% begin near 2. This is one part of a sample in which the highest values are shown more often than they occur. Calls of active or inactive are those of the source.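 Rule for the calls: active = z-score in the third read window above 3 or below -3; inactive = the rest.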

The target in this test is Metabotropic glutamate receptor 8 (Rattus norvegicus) (UniProt P70579). The test is described as follows: rat mGluR8 modulators via GIRK flux, primary screen, cell-based, thallium flux, HTS (AID 488969). To be noted: HEK293 rat mGluR8, GIRK (G protein-gated inwardly rectifying potassium channel) thallium flux, FluoZin2; at 10 µM; stronger effect = higher value; submaximal glutamate (EC20) added with thallium.
Chain of Metabotropic glutamate receptor 8 (Rattus norvegicus) (P70579 whole entry, looked up): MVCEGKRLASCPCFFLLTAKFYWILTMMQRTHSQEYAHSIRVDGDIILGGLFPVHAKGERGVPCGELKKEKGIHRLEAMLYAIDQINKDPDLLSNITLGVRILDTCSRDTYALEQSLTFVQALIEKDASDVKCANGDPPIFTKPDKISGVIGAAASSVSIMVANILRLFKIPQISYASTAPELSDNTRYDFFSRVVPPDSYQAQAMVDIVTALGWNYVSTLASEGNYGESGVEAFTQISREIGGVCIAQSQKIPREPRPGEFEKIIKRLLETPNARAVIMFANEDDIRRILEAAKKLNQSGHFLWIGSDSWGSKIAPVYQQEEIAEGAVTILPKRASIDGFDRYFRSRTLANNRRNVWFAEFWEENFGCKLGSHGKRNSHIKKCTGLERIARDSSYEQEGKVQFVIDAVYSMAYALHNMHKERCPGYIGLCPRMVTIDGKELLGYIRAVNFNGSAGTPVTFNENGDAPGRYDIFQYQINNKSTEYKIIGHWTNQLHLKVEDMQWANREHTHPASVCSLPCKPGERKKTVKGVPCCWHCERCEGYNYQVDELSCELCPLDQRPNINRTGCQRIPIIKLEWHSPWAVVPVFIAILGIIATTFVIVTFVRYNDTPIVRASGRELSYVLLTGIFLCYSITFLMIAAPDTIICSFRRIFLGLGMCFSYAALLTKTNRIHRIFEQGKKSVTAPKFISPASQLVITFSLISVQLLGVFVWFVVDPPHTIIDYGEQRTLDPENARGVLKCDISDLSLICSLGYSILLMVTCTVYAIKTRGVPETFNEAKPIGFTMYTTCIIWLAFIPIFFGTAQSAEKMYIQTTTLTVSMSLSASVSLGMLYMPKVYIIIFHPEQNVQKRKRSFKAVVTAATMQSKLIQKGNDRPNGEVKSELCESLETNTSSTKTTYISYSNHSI
On to `CCOC(=O)c1c(N)nn(C(=O)CC)c1-c1ccccc1`, for which the z-score was -0.667.

Turning to `O=S(=O)(Nc1ccc(N=Nc2ccccc2)cc1)c1ccccc1`, the z-score is -0.241.

`CCOc1cc(C2C(C#N)=C(N)Oc3n[nH]c(C)c32)ccc1OCCN1CCOCC1` (configuration not stated) showed a z-score of -0.102.

`O=C(O)CCN1C(=O)/C(=C\c2ccc(-c3nc4ccccc4s3)o2)SC1=S` displayed a z-score of 2.49.

In the case of `COc1cccc(NC(=O)COc2ccc(C)cc2)c1`, the z-score was 4.04 (active).

`CC(C)(C)S(=O)c1cccs1` (configuration not stated) yielded a z-score of 0.555.

`Cc1ccc(C)c(C(=O)CN2C3=NCCCN3c3ccccc32)c1`: the z-score is 0.0716.

In turn, `S=c1sc2c(N3CCN(Cc4ccccc4)CC3)ncnc2n1-c1ccccc1` showed a z-score of 0.467.

`O=C(NC1CCCc2ccccc21)c1cccc(S(=O)(=O)N2CCN(c3ccccc3)CC2)c1` (configuration not stated) showed a z-score of 2.28.

Compound `O=C(c1cc(-c2ccccc2Cl)on1)N1CCN(C(=O)c2ccco2)CC1` showed a z-score of 0.424.

The compound `COc1cc(/C=N/NC(=O)CC23CC4CC(CC(C4)C2)C3)cc(Br)c1OCC(=O)N(C)C` showed a z-score of -0.225.

With `O=c1c(CN2CCN(Cc3ccccc3)CC2)coc2ccc(Cl)cc12`, the z-score is -0.714.

With `O=C(CCSc1ccccc1)N1CCN(C(=O)c2ccco2)CC1`, the z-score was -0.515.

Regarding `CC(=O)N1CCCc2ccccc21`, the z-score was 0.0326.

Take `COc1cc(C#CC#CCN2CCCCC2)ccc1O`: the z-score was determined as 2.82.

`S=C(NCCc1ccccc1)N/N=C/c1ccccc1Cl`: the z-score stood at 0.283.

Compound `Cc1cccc(OCCn2c(=S)[nH]c3ccccc32)c1` registered a z-score of 2.83.

`O=C(O)CCn1c(SCc2cccc3ccccc23)nc2ccccc21` had a z-score of 2.1.

`Cc1ccc(C(=O)NNC(=S)NC(=O)COc2ccccc2)cc1`: the z-score is 6.25 (active).

For `Cc1ccccc1C(=O)Nc1ccccc1C(=O)NCc1ccccc1`, the z-score was -0.529.

Consider `CC1(C)CC(=O)N(CC(=O)NC2CCCC2)c2ccccc2S1(=O)=O`, for which the z-score was -0.29.

Compound `c1ccc2sc(Nc3nc4cc5c(cc4s3)OCO5)nc2c1` showed a z-score of 0.501.

`Cc1ccc(-c2n[nH]c(=S)n2/N=C\c2ccco2)cc1` gave a z-score of -0.16.

As to `Cc1ccc(SCc2cc(-c3ccc(Cl)cc3)on2)cc1`, the z-score is 0.048.

On to `Cc1cc(C)n(-c2nncn2NC(=O)c2ccc(Cl)cc2O)n1`, for which the z-score is 2.24.

`COc1ccc(C2NC(=O)c3n[nH]c(C)c32)c(OC)c1` (configuration not stated) yielded a z-score of 0.447.

Consider `COc1ccc(OCC(=O)Nc2cc3oc4ccccc4c3cc2OC)cc1`, for which the z-score was -0.347.

Turning to `CCOC(=O)c1sc(Nc2nc3c(F)cccc3s2)cc1C`, the z-score was 0.23.

With `O=C(CSc1ccccc1Cl)NC1CCCc2ccccc21` (configuration not stated), the z-score came to -0.386.

`O=C(O)CCC(=O)Nc1ccc(N2CCCCC2)c(C(=O)O)c1` came in with a z-score of 0.0405.

`CC(=O)c1cnn(-c2cc(Oc3ccc(F)cc3)ncn2)c1C`: the z-score amounted to 0.354.

As for `O=C(Nc1ccc2c(c1)OCCO2)C1CCC1`, the z-score amounted to 0.045.

Compound `O=C(NNS(=O)(=O)c1ccccc1)C1CCN(S(=O)(=O)c2ccc(Cl)cc2)CC1` returned a z-score of -0.131.

The compound `CCCCOC(=O)c1ccc(NC(=O)c2ccoc2C)cc1` had a z-score of -0.0292.

On to `COc1cc(OC)cc(C(=O)NCc2nc(-c3ccccc3)no2)c1`, for which the z-score is -0.942.

Compound `CN1/C(=C/C2CC(=O)N(c3ccc([N+](=O)[O-])cc3)C2=O)C(C)(C)c2ccccc21` (configuration not stated) came in with a z-score of -0.329.

Consider `Nc1nc(NCc2ccccc2)nc(NCc2ccccc2)c1[N+](=O)[O-]`, for which the z-score came out at -0.14.

`COc1ccccc1NC(=O)C(=O)NNC(=O)c1ccco1` showed a z-score of 2.81.

The compound `COc1ccc(-c2nnn(CC(=O)N3CCN(c4ccccc4OC)CC3)n2)cc1` returned a z-score of -0.289.

On to `O=C(NNC(=O)c1sccc1-n1cccc1)c1ccc(Cl)cc1`, for which the z-score is 3.06 (active).

Compound `COc1ccc(C2CC(c3ccc(Cl)cc3Cl)Nc3nc(N)nn32)cc1` (configuration not stated) gave a z-score of 1.46.

In turn, `S=C(Nc1ccccc1)Nc1ccc(Cl)cc1Cl` had a z-score of 1.43.

Compound `O=C(Cn1c(=O)oc2ccccc21)Nc1nnc(N2CCCCCC2)s1` gave a z-score of -0.181.

In turn, `O=C(NNC(=O)[C@@H]1CCCC[C@@H]1C(=O)O)c1cccs1` returned a z-score of 0.534.

The compound `CC(=O)Nc1ccc(NC(=O)c2ccc(Cn3cc(Cl)cn3)cc2)cc1` came in with a z-score of -0.369.

Compound `CC(C)(C)NC(=O)C(=O)NNC(=O)COc1ccccc1` displayed a z-score of 0.182.

The compound `O=C(CN1CCN(C(c2ccccc2)c2ccccc2)CC1)N1CCOCC1` returned a z-score of -0.28.

For `COC(=O)COc1cccc(NC(=O)c2cccs2)c1`, the z-score was -0.153.

`Cc1ccc(CNC(=O)COC(=O)CSc2cc(C)c(Br)cc2C)cc1` had a z-score of 0.22.

In the case of `O=C(COC(=O)c1ccccc1C(=O)c1ccccc1)NCCc1ccc(Cl)cc1Cl`, the z-score was found to be -0.0656.

Turning to `O=C(Nc1cc([N+](=O)[O-])ccc1F)c1cccs1`, the z-score was -0.0753.

Compound `CCOC(=O)N1CCC(N2C(=O)c3ccccc3C2Nc2ccc(C)cc2)CC1` (configuration not stated) registered a z-score of -0.488.

In turn, `Cc1ccccc1Nc1nnc(C)c(=O)n1N` displayed a z-score of 0.0745.

With `CCOCCCn1c(SCC(=O)/C(C#N)=C(\C)N)nc2ccccc2c1=O`, the z-score was -0.243.

For the compound `O=C(CN1C(=O)c2ccccc2C1=O)Nc1sc2c(c1C(=O)NCC1CCCO1)CCC2` (configuration not stated), the z-score was 4.33 (active).

Consider `COc1cccc(C(=O)/C=C/Nc2cccc(O)c2)c1`, for which the z-score is -0.665.

On to `CCc1ccc(C(=O)N2CCCC2)s1`, for which the z-score was 0.0133.

Take `O=C(CCN1C(=O)COc2ccccc21)NCCCN1CCc2ccccc2C1`: the z-score is 7.6 (active).

Take `Cc1ccc(C(=O)NC(C)c2ccc(F)cc2)cc1` (configuration not stated): the z-score is -0.249.

The compound `CCC/C(O)=C1\C(=O)CCCC1=NCCCCCC(=O)O` gave a z-score of 0.156.

Take `Cc1cc2ncn(C(=O)c3c(-c4c(Cl)cccc4Cl)noc3C)c2cc1C`: the z-score amounted to 0.106.

Take `C=CCOn1c(=O)c(-c2ccc(OC)c(OC)c2)[n+]([O-])c2ccccc21`: the z-score is -0.224.

In turn, `CC(C)(C)NC(=O)COC(=O)c1ccccc1OCC(=O)Nc1ccc(Br)cc1` displayed a z-score of -0.154.

As to `O=S(=O)(c1ccccc1)N1CCN(C(=S)Nc2ccc(F)cc2)CC1`, the z-score was 3.37 (active).

With `COc1ccc(CSCC(=O)N/N=C/c2ccccc2OCc2ccccc2)cc1`, the z-score turned out to be 1.27.

Turning to `O=C(c1cc2cc(Br)ccc2oc1=O)N1CCCC1`, the z-score is 0.0138.

`CCOC(=O)c1cnc2c(Cl)cccc2c1NCCN(C)C` yielded a z-score of 0.313.

For the compound `COC(=O)c1cc2ccc(OC)c(OC)c2c(=O)s1`, the z-score was 0.0942.

With `Cc1cccc(NC(=O)c2ccoc2C)n1`, the z-score came out at 2.35.

The compound `C=COCCNC(=O)Nc1ccc(Cl)cc1Cl` showed a z-score of 0.104.

For the compound `O=c1[nH]c(-c2cccnc2)nc2ccccc12`, the z-score is -0.073.

In turn, `O=S1(=O)C=C(SCc2ccccc2)Nc2ccccc21` had a z-score of -0.11.

In turn, `Cc1nc2cc(NC(=O)N3c4ccccc4CC3C)ccc2n1C` (configuration not stated) displayed a z-score of -0.544.

For the compound `O=C(OCc1ccccc1)C1CCCN1C(=O)c1cccs1` (configuration not stated), the z-score worked out at -0.219.

For `O=C(NC(=S)NCC1COc2ccccc2O1)c1ccccc1` (configuration not stated), the z-score is 6.58 (active).

Consider `CCOc1ccc(OCCSc2nc3ccccc3[nH]2)cc1`, for which the z-score is 3.67 (active).

Consider `Nc1nc2n(n1)C(c1ccco1)CC(c1ccc(F)cc1)N2` (configuration not stated), for which the z-score was 0.268.
